Consider 28 compounds from PubChem BioAssay (NCATS).

Records with an inconclusive call do not appear. Where a call stands in place of a potency, no number is given. The source made the active and inactive calls. Calls come from the whole dose curve; as a rule, active = well fitted curve in the direction sought with a large enough effect; inconclusive = small, poorly fitted or top-dose-only effect, or another doubt; inactive = no such curve, though single readings can be large; an effect the other way counts as inactive or inconclusive.

The first test has as its system Tov112D. Description: Primary qHTS to identify gynecologic anti-cancer compounds using libraries of approved drugs and bioactive compounds (AID 1345084). Note: nearly all actives have a fitted effect of over 55% in size. Note: potency is the fitted concentration of half-maximal effect. Conditions: Gynecologic cancer cell panel viability, ATPlite luminescence, 48 h; series mostly up to 57.5 µM. The method in brief:
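Cells, 1,000 per well, were allowed to settle for 16 h at 37 C before compound addition. Five concentrations were tested for 48 h, and viability was read by ATPlite luminescence after 15 min at room temperature.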
Consider `O=c1[nH]c2ccccc2n1CCCN1CCC(n2c(=O)[nH]c3cc(Cl)ccc32)CC1`, for which the Potency result was “inactive”.
As for `C[C@]12CCC(=O)C(O)=C1CC[C@@H]1[C@@H]2CC[C@]2(C)C(=O)CC[C@@H]12`, the Potency result was “inactive”.
Consider `C#CCOC(C(=O)OCCN(C)C)(c1ccccc1)c1ccccc1`, for which the Potency entry is “inactive”.
Turning to `CC(C)=CCOc1c2occc2cc2ccc(=O)oc12`, the Potency entry is “inactive”.
Regarding `CC[N+]1(C)CCCC(OC(=O)C(O)(c2ccccc2)c2ccccc2)C1` (configuration not stated), the Potency result was “inactive”.
On to `CCCC(C)(COC(N)=O)COC(=O)NC(C)C` (configuration not stated), for which the Potency entry was “inactive”.
As for `Clc1ccc(CCC(Cn2ccnc2)Sc2c(Cl)cccc2Cl)cc1` (configuration not stated), the Potency entry is “inactive”.
On the same count and under the same terms, the figure for `C[C@H]1O[C@@H](O[C@H]2[C@@H](O)C[C@H](O[C@H]3[C@@H](O)C[C@H](O[C@H]4CC[C@@]5(C)[C@H](CC[C@@H]6[C@@H]5CC[C@]5(C)[C@@H](C7=CC(=O)OC7)CC[C@]65O)C4)O[C@@H]3C)O[C@@H]2C)C[C@H](O)[C@@H]1O` is 0.0891 µM (active); for `C=C(C)[C@H]1Cc2c(ccc3c2O[C@@H]2COc4cc(OC)c(OC)cc4[C@@H]2C3=O)O1` it is 1.78 µM (active); for `Cc1cc(SCc2sc(-c3ccc(C(F)(F)F)c(F)c3)nc2C)ccc1OCC(=O)O` it is “inactive”.
In the case of `C=C1C[C@@H]2[C@H](CC[C@]3(C)C(=O)CC[C@@H]23)[C@@]2(C)C=CC(=O)C=C12`, the Potency result was “inactive”.
As to `COc1ccc(Cc2nccc3cc(OC)c(OC)cc23)cc1OC`, the Potency result is “inactive”.
The same measure, in the same setting: under `CNC(=O)c1ccc(N2C(=S)N(c3ccc(C#N)c(C(F)(F)F)c3)C(=O)C23CCC3)cc1F` stands “inactive”.
On to `COc1ccc2c(c1OC)CN1CCc3cc4c(cc3C1C2)OCO4` (configuration not stated), for which the Potency entry was “inactive”.
Still for that read-out and setting: the entry for `Oc1cc(Cl)ccc1Oc1ccc(Cl)cc1Cl` is “inactive”; for `CC(=O)Nc1cc([As](=O)(O)O)ccc1O` it is “inactive”.
As for `C#CCN(C)[C@H](C)Cc1ccccc1`, the Potency result was “inactive”.
On to `N#CC(C#N)=Cc1ccc(O)c(O)c1`, for which the Potency entry is “inactive”.
With `CCOC(=O)C1(c2ccccc2)CCN(CCC(C#N)(c2ccccc2)c2ccccc2)CC1`, the Potency entry was “inactive”.
As for `CC[C@@H](CO)NC(=O)[C@@H]1C=C2c3cccc4[nH]cc(c34)C[C@H]2N(C)C1`, the Potency entry was “inactive”.
With `Oc1ccc(Cl)cc1Cc1ccccc1`, the Potency result was “inactive”.
On to `CCC(=O)C(CC(C)N(C)C)(c1ccccc1)c1ccccc1` (configuration not stated), for which the Potency entry is “inactive”.
With `CC(C)CC(N(C)C)C1(c2ccc(Cl)cc2)CCC1` (configuration not stated), the Potency entry is “inactive”.
Turning to `FC(F)(F)c1cccc(C2=CCN(CCc3ccc4ccccc4c3)CC2)c1`, the Potency entry was “inactive”.
Turning to `CN(C)[C@@H]1C(=O)C(C(N)=O)=C(O)[C@@]2(O)C(=O)C3=C(O)c4c(O)cccc4[C@@](C)(O)[C@H]3C[C@@H]12`, the Potency result is “inactive”.
Take `CCCN1CCC[C@@H]2Cc3nc(N)ncc3C[C@H]21`: the Potency entry is “inactive”.
As to `CCCC1CCCCN1` (configuration not stated), the Potency result is “inactive”.
With `CCC(COC(=O)c1cc(OC)c(OC)c(OC)c1)(c1ccccc1)N(C)C` (configuration not stated), the Potency result is “inactive”.

System in another test: not listed separately
Description: Drug repurposing screens with cells derived from glioblastoma tumor samples (AID 1345199). Note: nearly all actives have a fitted effect of over 40% in size. Particulars: GBM patient neurospheres viability, ATP luminescence, 48 h; at 45.9 µM (top of the series); tumour line B. The method in brief:
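Primary testing used CD133+ neurospheres from four GBM patients, seven concentrations, 48 h exposure and ATP-based viability; confirmation added three slower-growing patient lines.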
As to `O=c1[nH]c2ccccc2n1CCCN1CCC(n2c(=O)[nH]c3cc(Cl)ccc32)CC1`, the activity, negative = cell killing is -24.9% (inactive).
Take `C#CCOC(C(=O)OCCN(C)C)(c1ccccc1)c1ccccc1`: the activity, negative = cell killing was 3.88% (inactive).
`CC(C)=CCOc1c2occc2cc2ccc(=O)oc12`: the activity, negative = cell killing was -6.14% (inactive).
Regarding `CC[N+]1(C)CCCC(OC(=O)C(O)(c2ccccc2)c2ccccc2)C1` (configuration not stated), the activity, negative = cell killing was -10.4% (inactive).
In the case of `CCCC(C)(COC(N)=O)COC(=O)NC(C)C` (configuration not stated), the activity, negative = cell killing was -7.57% (inactive).
Still for that read-out and setting: the figure for `CC(=O)Nc1cc([As](=O)(O)O)ccc1O` is -26.4% (inactive); for `C#CCN(C)[C@H](C)Cc1ccccc1` it is -10.5% (inactive).
As for `Oc1ccc(Cl)cc1Cc1ccccc1`, the activity, negative = cell killing was -24.8% (inactive).
Consider `CC(C)CC(N(C)C)C1(c2ccc(Cl)cc2)CCC1` (configuration not stated), for which the activity, negative = cell killing was -27.3% (inactive).
Take `CCCN1CCC[C@@H]2Cc3nc(N)ncc3C[C@H]21`: the activity, negative = cell killing was -7.67% (inactive).
Same read-out and setting: under `CCCC1CCCCN1` (configuration not stated) stands -22.5% (inactive).

The test is the same for the next values; noted with them: GBM patient neurospheres viability, ATP luminescence, 48 h; at 45.9 µM (top of the series); tumour line D.
As for `C#CCOC(C(=O)OCCN(C)C)(c1ccccc1)c1ccccc1`, the activity, negative = cell killing is 1.28% (inactive).
For the compound `CC(C)=CCOc1c2occc2cc2ccc(=O)oc12`, the activity, negative = cell killing is -22.8% (inactive).
For `CC[N+]1(C)CCCC(OC(=O)C(O)(c2ccccc2)c2ccccc2)C1` (configuration not stated), the activity, negative = cell killing was -8.99% (inactive).
Turning to `CCCC(C)(COC(N)=O)COC(=O)NC(C)C` (configuration not stated), the activity, negative = cell killing is -17.6% (inactive).
Turning to `CC(=O)Nc1cc([As](=O)(O)O)ccc1O`, the activity, negative = cell killing is -5.27% (inactive).
Regarding `C#CCN(C)[C@H](C)Cc1ccccc1`, the activity, negative = cell killing is -14.3% (inactive).
As for `CC(C)CC(N(C)C)C1(c2ccc(Cl)cc2)CCC1` (configuration not stated), the activity, negative = cell killing is -16.7% (inactive).
For `CCCN1CCC[C@@H]2Cc3nc(N)ncc3C[C@H]21`, the activity, negative = cell killing was -0.18% (inactive).
Still for that read-out and setting: the figure for `CCCC1CCCCN1` (configuration not stated) is -32.7% (inactive).

Staying with this test, now noted: GBM patient neurospheres viability, ATP luminescence, 48 h; at 46 µM (top of the series); tumour line A.
With `Oc1cc(Cl)ccc1Oc1ccc(Cl)cc1Cl`, the activity, negative = cell killing is -27.9% (inactive).
Regarding `C#CCN(C)[C@H](C)Cc1ccccc1`, the activity, negative = cell killing is -47.6% (inactive).
Take `CC[C@@H](CO)NC(=O)[C@@H]1C=C2c3cccc4[nH]cc(c34)C[C@H]2N(C)C1`: the activity, negative = cell killing was 16.5% (inactive).
For the compound `CC(C)CC(N(C)C)C1(c2ccc(Cl)cc2)CCC1` (configuration not stated), the activity, negative = cell killing was -28.1% (inactive).
